The values below come from PubChem BioAssay AID588726 (The Scripps Research Institute Molecular Screening Center, 2011).

Out of some 360,000 compounds screened, about 8,200 (2.3%) were called active. The sample as a whole holds a higher share of actives than the screen did. Unmarked numbers belong to inactive results. Rule as the data show it: active = inhibition above about 27%; inactive = the rest.

Fructose-bisphosphate aldolase (Mycobacterium tuberculosis (strain ATCC 25618 / H37Rv)), sequence (P9WQA3 whole entry, looked up): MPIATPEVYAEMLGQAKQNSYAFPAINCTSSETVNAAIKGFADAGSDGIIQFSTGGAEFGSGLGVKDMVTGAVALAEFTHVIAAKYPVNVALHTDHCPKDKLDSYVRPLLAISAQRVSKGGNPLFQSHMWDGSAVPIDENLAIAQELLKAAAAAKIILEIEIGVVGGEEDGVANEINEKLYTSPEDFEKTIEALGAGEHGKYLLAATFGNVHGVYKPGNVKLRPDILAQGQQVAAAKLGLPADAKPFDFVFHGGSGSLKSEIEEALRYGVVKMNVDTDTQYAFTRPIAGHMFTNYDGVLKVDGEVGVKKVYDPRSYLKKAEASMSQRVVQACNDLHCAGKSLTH

The experiment concerns the target Fructose-bisphosphate aldolase (Mycobacterium tuberculosis (strain ATCC 25618 / H37Rv)) (UniProt P9WQA3). Nature of the experiment: Mtb FBA enzyme inhibitors, primary screen, biochemical, fluorescence, strain H37Rv (AID 588726).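 Also: 0% = vehicle and 100% = reference inhibitor.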 As to conditions: purified M. tuberculosis FBA, fluorescence read-out, at 1 µM, active compounds read high.
With `Cc1cc2cc3n(c2nn1)N=C(Cl)CC3`, the inhibition is 83.2% (active).

As to `O=C(COc1ccc2oc3c(c2c1)CCCC3)Nc1ccccn1`, the inhibition is 1.77%.

For `COCC(C)OC(=O)c1c(N)n(CCCN2CCOCC2)c2nc3ccccc3nc12` (centres undefined), the inhibition was 104% (active).

As to `Cc1ccc(S(=O)(=O)NCc2nc3ccccc3c(=O)n2N)cc1`, the inhibition was 0.87%.

With `O=C(NCc1ccccc1)c1onc(CSc2ccncc2)c1C(=O)NCc1ccccc1`, the inhibition was 0.92%.

On to `CN(C)c1ccc(C2Nc3ccccc3C(=O)N2NS(=O)(=O)c2ccccc2)cc1` (centres undefined), for which the inhibition was -0.05%.

Consider `CC(C(=O)NCCc1ccc(S(N)(=O)=O)cc1)N1C(=O)CC(C)(C)Sc2ccccc21` (centres undefined), for which the inhibition is 4.96%.

As for `CCCCc1nc(NCc2ccccc2)c(C#N)c2c1CCCC2`, the inhibition is 0.15%.

`Cc1ncoc1C(=O)N1CCCC(C(=O)c2ccc3c4c(cccc24)CC3)C1` (centres undefined): the inhibition was 17.8%.

Consider `Cc1ccc2c(C(=O)CN3CCCC3)c(C)[nH]c2c1`, for which the inhibition was -0.06%.

On to `CCOC(=O)c1[nH]c2ccc(C)cc2c1N=C(C)N(C)C`, for which the inhibition is 1.43%.

Regarding `CCOC(=O)c1sc2nc(C)nc(Nc3ccc(OC)c(OC)c3)c2c1C`, the inhibition was 0.66%.

Consider `Cc1ccc(C)c(Cn2cnc3c(oc4ccccc43)c2=O)c1`, for which the inhibition was -1.54%.

With `O=C(Cc1coc2ccc3ccccc3c12)NCc1cccs1`, the inhibition was 0.72%.

`Cc1nn(-c2ncccn2)c2c1C(=O)CC(C)(C)C2Br` (centres undefined): the inhibition was 4.4%.

As for `O=C(CN1CCN(C(=O)C2CCCO2)CC1)Nc1c(Cl)cccc1Cl` (centres undefined), the inhibition was -2.38%.

In the case of `C=CCn1c(CCNC(=O)c2cccs2)n[nH]c1=S`, the inhibition is 0.26%.

Take `CC(=O)NN1C(=O)c2ccccc2NC1c1ccccc1` (centres undefined): the inhibition was 37.3% (active).

Regarding `CCn1c(SCC(=O)Nc2nc(C)cs2)nnc1C(C)NC(=O)c1ccccc1` (centres undefined), the inhibition was 0.82%.

For the compound `Cc1cc(=O)n2nc(N3CCC(C(=O)Nc4c(F)c(F)c(F)c(F)c4F)CC3)sc2n1`, the inhibition is -1.25%.

`CC(C)C(NC(=O)OCc1ccccc1)C(=O)OCC(=O)N1C(C)CCCC1C` (centres undefined): the inhibition is 2.57%.

For `C/C(=N/NC(=O)CN1CCN(S(=O)(=O)c2ccc(Br)cc2)CC1)c1ccncc1`, the inhibition was -1.72%.

As to `CCNC(=O)CN(c1ccc(C)cc1)S(=O)(=O)c1ccc(SC)cc1`, the inhibition is -1.29%.

As for `COc1ccc(-n2c(C)nn(CC3CC3)c2=O)cc1`, the inhibition is -1.25%.

For `CC(=O)Nc1ccc(Oc2ccc3c(c2)C(=O)NC3=O)cc1`, the inhibition was 2.21%.

As to `COc1ccc(-c2ccc(C(=O)NCCN3CCOCC3)c3occc23)c(C)c1`, the inhibition was 88.1% (active).

For the compound `CN(C)c1ccc(-c2nnc(-c3cccnc3)o2)cc1`, the inhibition is 14.1%.

In the case of `C=Cn1c(C(=O)O)ccc1-c1ccc(OC)cc1`, the inhibition is 1.98%.

In the case of `C[C@H](OC(=O)n1ccnc1)[C@@H]1O[C@@]2(C)CCC[C@@H]1O2`, the inhibition was -0.83%.

On to `Fc1ccccc1CNC(=S)Nc1ccc(Cl)cc1`, for which the inhibition is 0.3%.

Turning to `O=[N+]([O-])c1ccc2c(c1)C(N1CCOCC1)/C(=C/C1(O)CCCCC1)O2` (centres undefined), the inhibition was -4.67%.

As to `Brc1cnc2ccccc2c1N1CCCCC1`, the inhibition is 51.2% (active).

Take `CCC1C(=O)c2ccccc2N(C)C1=O` (centres undefined): the inhibition is 34.5% (active).

With `CCn1ccnc1CN1CCCC(C(=O)c2ccc3c4c(cccc24)CC3)C1` (centres undefined), the inhibition was 8.92%.

As to `COc1ccc(-n2cnc3cc(NCc4ccco4)ccc32)cc1`, the inhibition was -1.49%.

With `CCOc1c2ccc(C(=O)NCc3ccc4c(c3)OCO4)cc2nn1C`, the inhibition is 50.2% (active).

Consider `O=C(CNC(=O)c1ccccc1)NCC(=O)OCc1ccc(Cl)cc1`, for which the inhibition was 0.34%.

As for `O=c1c(-c2ccccc2)coc2c(CN3CCOCC3)c(O)ccc12`, the inhibition was 36.3% (active).

Take `Cc1nn(C)c(C)c1S(=O)(=O)N1CCc2ccccc21`: the inhibition is 6.1%.

In the case of `COc1cc(C2NC(=O)NC(c3ccccc3)=C2C(C)=O)c(Br)cc1OCC(N)=O` (centres undefined), the inhibition is 1.26%.

On to `Cc1ccccc1-c1csc(C(O)c2cccc(Cl)c2)n1` (centres undefined), for which the inhibition was -4.41%.

With `CCOC(=O)N1CCN(C(=O)c2ccc3c(c2)N(Cc2ccc(C)cc2)CCS3)CC1`, the inhibition was 7.61%.

As for `O=C(Cc1ccccc1Cl)N1CCN(c2ccccn2)CC1`, the inhibition was 10.2%.

In the case of `Nn1c(Cc2cccc3ccccc23)nnc1SCC(=O)N1CC(=O)Nc2ccccc21`, the inhibition is 1.67%.

As for `Cc1cc(=O)n2nc(N3CCCC3C(=O)NCCCN3CC(C)CC(C)C3)sc2n1` (centres undefined), the inhibition was 3.34%.

`Cc1sc2nc(-c3ccccc3F)oc(=O)c2c1C`: the inhibition is -0.79%.

As for `COc1cccc(N2CCN(c3ccc4nnc(CCC(=O)N5CCN(C)CC5)n4n3)CC2)c1`, the inhibition is 1.71%.

As for `Cc1cc(C)cc(Oc2c(C(F)(F)F)oc3cc(OCC(=O)O)ccc3c2=O)c1`, the inhibition is -1.51%.

For `C=CCOc1c2ccc(C(=O)N(CC)c3ccc(OC)cc3)cc2nn1C`, the inhibition was 17.6%.

As for `CC(C)C(=O)Nc1ccc2c3c(cccc13)CC2`, the inhibition is -0.4%.

As to `CCOC(=O)N1CCC(NC(=O)Cc2cn(C)c3ccccc23)CC1`, the inhibition was 11%.

On to `COc1ccc(C(=O)OCc2cc(=O)n3ccsc3n2)cc1F`, for which the inhibition is -2.01%.

For `Cc1ccc(N2C(=O)CC(N3CCSCC3)C2=O)c(C)c1` (centres undefined), the inhibition is 3.11%.

Take `CN(C)C(=O)c1cccn(Cc2cccc(C(F)(F)F)c2)c1=O`: the inhibition is 0.45%.

Turning to `COCC(=O)N(C)[C@H]1C[C@H]2c3cc(Oc4ccccc4C)ccc3CCN2C(=O)[C@H]1[C@H](C)O`, the inhibition is 0.95%.

For `CCCCC(=O)NNC(=S)NC(=O)C(c1ccccc1)c1ccccc1`, the inhibition was 6.76%.

As for `O=C(COc1ccc([N+](=O)[O-])cc1Cl)Nc1ccc2[nH]c(=O)[nH]c2c1`, the inhibition was -1.08%.

Regarding `Cc1nn(Cc2ccccc2)c(C)c1C(=O)NCCCN1CCCC1=O`, the inhibition is -1.19%.

Take `COc1ccccc1CN1CC(C(=O)NCCc2cn[nH]c2)CCC1=O` (centres undefined): the inhibition was 3.36%.

Consider `O=C(Nc1cccc2ccccc12)N1CCN(Cc2ccc3c(c2)OCO3)CC1`, for which the inhibition was 41.2% (active).

For the compound `O=c1cc(CN2CCCCCCC2)c2c(ccc3ccccc32)o1`, the inhibition is 17%.

As to `Cc1noc(C)c1CCC(=O)O`, the inhibition is 1.72%.

As for `O=C(c1ccc(Cl)s1)N(Cc1nnc(-c2ccccc2Cl)o1)C1CC1`, the inhibition was -1.65%.

With `C[C@H](O)[C@@H]1C(=O)N2CCc3ccc(N4CCOCC4)cc3[C@@H]2C[C@@H]1N(C)C(=O)C(C)(C)C`, the inhibition is 7.29%.

Take `O=C(CNC(=O)OCc1ccccc1)Oc1cc2oc(=O)cc(-c3ccccc3)c2cc1Cl`: the inhibition was 36.7% (active).

Consider `CCCCc1cc(=O)oc2c(C)c(OCC(=O)N3CCC(C(N)=O)CC3)ccc12`, for which the inhibition is 13.9%.

With `O=C(CSc1nnc(-c2ccco2)o1)NCC(=O)c1ccccc1`, the inhibition was -1.17%.

Consider `O=C(Cc1ccc(F)cc1)NC1CCCC1`, for which the inhibition is -0.93%.

Turning to `CC12CN3CCN(CC(C3)/C1=N\NC(=O)c1ccccc1N)C2`, the inhibition was 1.1%.

For the compound `O=C(Nc1cccc(Cl)c1)Nc1ccccc1NS(=O)(=O)c1cccs1`, the inhibition was -6.91%.

`Cc1ccc2nc(-c3ccccc3)c(CC3CCCCC3)n2c1`: the inhibition was 3.26%.

`CC1C2Cn3c(nc4ccccc43)C1N(C)O2` (centres undefined): the inhibition was -1.64%.

With `CCOc1c2ccc(C(=O)NCc3ccc(OC(F)(F)F)cc3)cc2nn1C`, the inhibition is 44% (active).

As for `Cc1cc(C(=O)OCC(=O)Nc2nccs2)c2ccccc2n1`, the inhibition is -2.68%.

As for `CCCn1c(=O)c(-c2ccccc2)c(O)c2ccccc21`, the inhibition is 35.6% (active).

As to `O=C(Oc1ccccc1)Oc1ccc2c(c1)oc(=O)c1ccccc12`, the inhibition was 8.31%.

`CCOCCCNC(=O)C(NC(=O)CNC(=O)c1ccccc1)c1ccc(OC)cc1` (centres undefined): the inhibition was -0.07%.

As for `CC(=O)c1cccc(NC(=O)C2CCCN(S(=O)(=O)c3cccc4nonc34)C2)c1` (centres undefined), the inhibition is 5.88%.

As for `COc1cc(-c2nnc(NC(=O)CS(=O)(=O)c3ccc(Cl)cc3)o2)cc(OC)c1OC`, the inhibition was -1.58%.

As for `Cc1cc(OCc2cc(C(=O)O)oc2C)c2c3c(c(=O)oc2c1)CCCC3`, the inhibition is 107% (active).

Regarding `CCOCCCNC(=O)C(NC(=O)CNC(=O)c1ccccc1)c1ccc(C)cc1` (centres undefined), the inhibition was -3.14%.

Take `CC(=O)N1CCC(C(=O)Nc2nc(-c3ccccc3)ns2)CC1`: the inhibition was -0.01%.

Take `Cc1onc(-c2ccc(Cl)cc2)c1-c1ccnn1S(=O)(=O)c1ccc(Cl)cc1`: the inhibition was -3.96%.

Consider `Cc1cccc(C(=O)N2CCC(c3nc4ccccc4s3)CC2)c1`, for which the inhibition was -2.02%.

Regarding `OC(CN=c1sc2ccccc2n1CC(O)COc1ccccc1)COc1ccccc1` (centres undefined), the inhibition was -7.04%.

Consider `CN(C)c1nc(-c2cccnc2)nc(-c2ccc(Cl)cc2)c1C#N`, for which the inhibition is -3.84%.

For `Clc1ccc(CSc2nnc([C@@H]3CCCN3)o2)cc1`, the inhibition was 4.22%.

For the compound `CNc1nc(-c2ccccc2)cc(-c2ccccc2)n1`, the inhibition is 29.2% (active).

Consider `Cc1cccc(NC(=O)c2sc3nc(N4CCOCC4)c4c(c3c2N)CCCC4)c1`, for which the inhibition is 39.1% (active).

For the compound `CCc1c(C)nc2cc(C)[nH]n2c1=O`, the inhibition was 27.9% (active).

In the case of `O=C(NNC(=O)C1CCN(c2ncccn2)CC1)c1ccccc1`, the inhibition is 1.54%.

Consider `COc1ccc2sc(-c3ccc(N(C)C)cc3)c(-c3ccc4cc[nH]c4c3)c2c1`, for which the inhibition was 41% (active).

For `COc1ccc(S(=O)(=O)N2CCOC2CNC(=O)C(=O)NCc2ccc(F)cc2)cc1` (centres undefined), the inhibition is -0.16%.

On to `O=C(CCNC(=O)c1ccccc1)NN=Cc1ccc(Br)o1`, for which the inhibition is 0.48%.

The inhibition is the drop in the measured response relative to a control, in per cent.
